Laboratory results: PubChem BioAssay
Unmarked numbers belong to inactive results. For part of these data: Entries with a potency or affinity are not part of this list. Activity calls are given as the source filed them. Unless noted, how the calls were made is not given here.

Experiments:
[1] = antimalarial activity against Dd2 strain (AID 2302;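 active means growth inhibition above 50% at the single 2 µM test dose, taken to imply half-maximal potency below 2 µM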;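 further: 0% = DMSO untreated growth and 100% = chloroquine plus artemisinin killed control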); conditions: P. falciparum Dd2 in RBCs, LDH growth readout, 72 h; at 2 µM; stronger effect = higher value
[2] = human hepatoma cell viability loss – ATP luminescence, cytotoxicity control for P. falciparum antimalarial project, primary screen (AID 2303;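 active means inhibition above 50%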;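 further: 0% = DMSO wells and 100% = digitonin-killed cells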); conditions: HepG2 viability, 24-48 h, at 10 µM, stronger effect = higher value
[3] = target: L-lactate dehydrogenase (Plasmodium falciparum (isolate CDC / Honduras)) (UniProt Q27743); experiment: PfLDH activity inhibition – cell lysate, 3D7 strain, counter-screen for P. falciparum growth inhibition project (AID 2304);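 further: 0% = vehicle and 100% = reference inhibitor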; conditions: P. falciparum 3D7 crude extract, LDH APAD/NBT absorbance; at 2 µM; stronger effect = higher value
L-lactate dehydrogenase (Plasmodium falciparum (isolate CDC / Honduras)), sequence (Q27743 whole entry, looked up): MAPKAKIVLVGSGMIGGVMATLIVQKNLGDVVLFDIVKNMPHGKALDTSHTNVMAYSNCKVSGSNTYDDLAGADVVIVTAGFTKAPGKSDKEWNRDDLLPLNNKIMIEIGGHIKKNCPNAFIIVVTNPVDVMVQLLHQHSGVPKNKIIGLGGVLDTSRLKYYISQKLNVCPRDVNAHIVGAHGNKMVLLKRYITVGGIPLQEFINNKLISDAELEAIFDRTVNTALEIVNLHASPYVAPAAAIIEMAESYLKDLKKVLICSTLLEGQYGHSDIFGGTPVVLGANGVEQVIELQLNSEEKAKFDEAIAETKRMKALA

[4] = inhibition of 3D7 malaria parasite growth – strain 3D7 (AID 2306);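 further: 0% = DMSO wells and 100% = chloroquine plus artemisinin control wells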; conditions: P. falciparum 3D7 erythrocytic growth, LDH absorbance, 72 h; at 2 µM; stronger effect = higher value
[5] = target: Calcium-dependent protein kinase 1 (Plasmodium falciparum (isolate 3D7)) (UniProt P62344); experiment: PfCDPK1 kinase inhibitors, biochemical, TCAMS library (AID 1159585; cut-off not given, nearly all actives have IC50 up to about 0.98 µM;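 further: inhibitors leave more ATP so luminescence rises with inhibition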); conditions: recombinant PfCDPK1, Kinase-Glo ATP depletion luminescence
Calcium-dependent protein kinase 1 (Plasmodium falciparum (isolate 3D7)), sequence (P62344 whole entry, looked up): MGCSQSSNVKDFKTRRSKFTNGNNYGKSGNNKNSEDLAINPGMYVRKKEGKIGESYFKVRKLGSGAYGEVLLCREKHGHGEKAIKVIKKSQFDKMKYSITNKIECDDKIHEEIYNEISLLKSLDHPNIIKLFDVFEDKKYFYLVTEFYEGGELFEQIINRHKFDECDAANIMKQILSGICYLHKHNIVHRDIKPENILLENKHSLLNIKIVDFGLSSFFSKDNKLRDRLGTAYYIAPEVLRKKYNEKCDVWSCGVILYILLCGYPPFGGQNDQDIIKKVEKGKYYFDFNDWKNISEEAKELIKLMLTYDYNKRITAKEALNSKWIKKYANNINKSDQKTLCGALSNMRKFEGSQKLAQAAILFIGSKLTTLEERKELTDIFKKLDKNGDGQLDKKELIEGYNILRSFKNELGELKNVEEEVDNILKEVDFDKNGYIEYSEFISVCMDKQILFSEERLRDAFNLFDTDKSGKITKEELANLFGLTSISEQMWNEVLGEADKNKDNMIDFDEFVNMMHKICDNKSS

[6] = target: Plasmodium falciparum protein kinase 6 (PK6, PF3D7_1337100) (UniProt Q8IDW1); experiment: PfPK6 kinase inhibitors, biochemical, TCAMS library (AID 1159586); conditions: recombinant PfPK6, Kinase-Glo ATP depletion luminescence
Plasmodium falciparum protein kinase 6 (PK6, PF3D7_1337100), sequence (Q8IDW1 1-305): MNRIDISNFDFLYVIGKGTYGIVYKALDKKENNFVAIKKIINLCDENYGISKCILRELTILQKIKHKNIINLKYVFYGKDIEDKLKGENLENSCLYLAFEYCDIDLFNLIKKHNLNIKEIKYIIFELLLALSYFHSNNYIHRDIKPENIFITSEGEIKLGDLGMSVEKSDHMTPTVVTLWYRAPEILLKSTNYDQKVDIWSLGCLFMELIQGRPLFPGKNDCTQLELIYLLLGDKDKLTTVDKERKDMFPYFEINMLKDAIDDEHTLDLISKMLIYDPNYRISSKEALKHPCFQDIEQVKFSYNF

[7] = target: Protein kinase 7 (PK7), Plasmodium falciparum 3D7 (PF3D7_0213400) (UniProt Q7YTF7); experiment: inhibition of Plasmodium PK7 catalytic activity – biochemical, TCAMS antimalarial set, Kinase-Glo luminescence (AID 1159587); conditions: recombinant PfPK7, Kinase-Glo ATP depletion luminescence
Protein kinase 7 (PK7), Plasmodium falciparum 3D7 (PF3D7_0213400), sequence (Q7YTF7 1-343): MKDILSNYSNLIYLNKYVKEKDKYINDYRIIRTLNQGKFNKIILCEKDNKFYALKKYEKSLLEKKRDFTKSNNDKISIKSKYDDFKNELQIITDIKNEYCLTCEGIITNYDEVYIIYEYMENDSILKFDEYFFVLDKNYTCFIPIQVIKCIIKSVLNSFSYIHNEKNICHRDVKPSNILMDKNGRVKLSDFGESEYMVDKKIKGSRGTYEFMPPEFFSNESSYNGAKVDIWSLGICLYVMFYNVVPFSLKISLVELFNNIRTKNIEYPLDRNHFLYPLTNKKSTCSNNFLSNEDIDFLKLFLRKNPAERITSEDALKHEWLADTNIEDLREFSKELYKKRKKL

[8] = target: Calcium-dependent protein kinase 4 (Plasmodium falciparum (isolate 3D7)) (UniProt Q8IBS5); experiment: PfCDPK4 kinase inhibitors, biochemical, TCAMS library (AID 1159588; cut-off not given, nearly all actives have IC50 up to about 0.91 µM); conditions: recombinant PfCDPK4, Kinase-Glo ATP depletion luminescence
Calcium-dependent protein kinase 4 (Plasmodium falciparum (isolate 3D7)), sequence (Q8IBS5 whole entry, looked up): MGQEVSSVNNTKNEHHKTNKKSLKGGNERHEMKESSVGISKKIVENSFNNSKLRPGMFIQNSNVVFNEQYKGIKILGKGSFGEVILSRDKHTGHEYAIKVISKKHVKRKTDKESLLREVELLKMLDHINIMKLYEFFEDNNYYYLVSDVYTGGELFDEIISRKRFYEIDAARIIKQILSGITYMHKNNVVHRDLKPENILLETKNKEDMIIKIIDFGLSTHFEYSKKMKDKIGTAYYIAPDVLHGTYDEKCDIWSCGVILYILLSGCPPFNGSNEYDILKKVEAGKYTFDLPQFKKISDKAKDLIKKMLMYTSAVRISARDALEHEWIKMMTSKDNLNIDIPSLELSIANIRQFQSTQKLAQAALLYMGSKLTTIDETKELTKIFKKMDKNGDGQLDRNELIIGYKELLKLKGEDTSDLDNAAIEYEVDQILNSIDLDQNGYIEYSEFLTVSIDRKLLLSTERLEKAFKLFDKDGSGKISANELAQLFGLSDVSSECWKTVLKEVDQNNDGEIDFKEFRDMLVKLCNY

O=C(Nc1ccc(-c2csc(-c3nc4ccccc4[nH]3)c2)cc1)Nc1ccc(F)c(F)c1F
growth inhibition [1]: 64% (active) | inhibition [2]: 67% (active) | inhibition [3]: 2% | growth inhibition [4]: 100% (active) | outcome [5]: inactive | outcome [6]: inactive | outcome [7]: inactive | outcome [8]: inactive

NC1=NC(Cc2ccccc2)(c2ccncc2)C(=O)N1CCCc1ccccc1 (stereo not drawn)
growth inhibition [1]: 1% | inhibition [2]: 1% | inhibition [3]: 3% | growth inhibition [4]: 86% (active) | outcome [5]: inactive | outcome [6]: inactive | outcome [7]: inactive | outcome [8]: inactive

Cn1c(Sc2ncnc3sccc23)nc2ccccc21
growth inhibition [1]: 100% (active) | inhibition [2]: -12% | inhibition [3]: 5% | growth inhibition [4]: 100% (active) | outcome [5]: inactive | outcome [6]: inactive | outcome [7]: inactive | outcome [8]: inactive

CCn1c(-c2nonc2N)nc2c(Cl)ncc(O[C@H](CCN)c3ccccc3F)c21
growth inhibition [1]: 88% (active) | inhibition [2]: 15% | inhibition [3]: -2% | growth inhibition [4]: 96% (active) | outcome [5]: inactive | outcome [6]: inactive | outcome [7]: inactive | outcome [8]: inactive

CN(C)Cc1cccc(-c2ccc(NC(=O)c3ccc4c(=O)n(Cc5ccoc5)cnc4c3)cc2)c1
growth inhibition [1]: 9% | inhibition [2]: 54% (active) | inhibition [3]: 3% | growth inhibition [4]: 98% (active) | outcome [5]: inactive | outcome [6]: inactive | outcome [7]: inactive | outcome [8]: inactive

CCCCCCOc1ccc(C(=O)NCCCC2CCN(CCCCCNC(=O)C=Cc3ccc(Cl)c(Cl)c3)CC2)cc1
growth inhibition [1]: 25% | inhibition [2]: 22% | inhibition [3]: -2% | growth inhibition [4]: 94% (active) | outcome [5]: inactive | outcome [6]: inactive | outcome [7]: inactive | outcome [8]: inactive

Fc1ccc2nc(-c3cccc(-c4cccc(CNCc5cnn(-c6ccccc6)n5)c4)c3)[nH]c2c1
growth inhibition [1]: 57% (active) | inhibition [2]: 18% | inhibition [3]: 4% | growth inhibition [4]: 91% (active) | outcome [5]: inactive | outcome [6]: inactive | outcome [7]: inactive | outcome [8]: inactive

COc1ccc2nc(NC3=NC4(c5ccccc5)N=C(Nc5nc6ccc(OC)cc6[nH]5)NC4(c4ccccc4)N3)[nH]c2c1 (stereo not drawn)
growth inhibition [1]: 85% (active) | inhibition [2]: -5% | inhibition [3]: -6% | growth inhibition [4]: 100% (active) | outcome [5]: inactive | outcome [6]: inactive | outcome [7]: inactive | outcome [8]: inactive

O=c1c(Br)c(C(F)(F)F)[nH]c2ccc(Oc3ccccc3)cc12
growth inhibition [1]: 17% | inhibition [2]: 6% | inhibition [3]: 0% | growth inhibition [4]: 91% (active) | outcome [5]: inactive | outcome [6]: inactive | outcome [7]: inactive | outcome [8]: inactive

COc1cc2nc(N3CCC(CNC(=O)c4cc(Br)c(Br)s4)CC3)nc(N)c2cc1OC
growth inhibition [1]: 97% (active) | inhibition [2]: 22% | inhibition [3]: 2% | growth inhibition [4]: 101% (active) | outcome [5]: inactive | outcome [6]: inactive | outcome [7]: inactive | outcome [8]: inactive

Oc1ccc(CNCCCCCCNCCc2ccc(Cl)cc2)cc1O
growth inhibition [1]: 7% | inhibition [2]: 2% | inhibition [3]: 2% | growth inhibition [4]: 94% (active) | outcome [5]: inactive | outcome [6]: inactive | outcome [7]: inactive | outcome [8]: inactive

NC(=NCCc1ccc(Cl)cc1)c1ccc(Cl)c(Cl)c1
growth inhibition [1]: 42% | inhibition [2]: 43% | inhibition [3]: -1% | growth inhibition [4]: 100% (active) | outcome [5]: inactive | outcome [6]: inactive | outcome [7]: inactive | outcome [8]: inactive

O=C(C=Cc1ccc(Cl)c(Cl)c1)NCCCCCN1CCCC(CCCNC(=O)/C=C/c2ccccc2)C1 (stereo not drawn)
growth inhibition [1]: 12% | inhibition [2]: 92% (active) | inhibition [3]: -4% | growth inhibition [4]: 98% (active) | outcome [5]: inactive | outcome [6]: inactive | outcome [7]: inactive | outcome [8]: inactive

CC1(C)N=C(N)N=C(N)N1OCC1CCCCC1
growth inhibition [1]: 97% (active) | inhibition [2]: 67% (active) | inhibition [3]: 4% | growth inhibition [4]: 94% (active) | outcome [5]: inactive | outcome [6]: inactive | outcome [7]: inactive | outcome [8]: inactive

COc1ccccc1N=C1SC(=Cc2cn(CC(=O)N3CCCc4ccccc43)c3ccccc23)C(=O)N1C1CCCCC1
growth inhibition [1]: 99% (active) | inhibition [2]: 10% | inhibition [3]: 2% | growth inhibition [4]: 100% (active) | outcome [5]: inactive | outcome [6]: inactive | outcome [7]: inactive | outcome [8]: inactive

CS(=O)(=O)NCCCNCc1ccc(-c2ccc(-c3nc4ccc(F)cc4[nH]3)s2)cc1
growth inhibition [1]: 30% | inhibition [2]: 23% | inhibition [3]: 1% | growth inhibition [4]: 95% (active) | outcome [5]: inactive | outcome [6]: inactive | outcome [7]: inactive | outcome [8]: inactive

COc1ccc(NC(=O)NC2CCN(CCCCCNC(=O)/C=C/c3ccc(Cl)c(Cl)c3)CC2)cc1
growth inhibition [1]: 1% | inhibition [2]: 5% | inhibition [3]: 0% | growth inhibition [4]: 96% (active) | outcome [5]: inactive | outcome [6]: inactive | outcome [7]: inactive | outcome [8]: inactive

Cc1cccc2[nH]c(-c3ccc(-c4ccc(CNCc5cnn(-c6ccccc6)n5)cc4)s3)nc12
growth inhibition [1]: 48% | inhibition [2]: 16% | inhibition [3]: -3% | growth inhibition [4]: 97% (active) | outcome [5]: inactive | outcome [6]: inactive | outcome [7]: inactive | outcome [8]: inactive

Cc1ccc(Cn2ncc(N3CCCNCC3)c(Cl)c2=O)cc1NC(=O)Nc1ccc(-c2ccccc2)cc1
growth inhibition [1]: 38% | inhibition [2]: 55% (active) | inhibition [3]: 1% | growth inhibition [4]: 101% (active) | outcome [5]: inactive | outcome [6]: inactive | outcome [7]: inactive | outcome [8]: inactive

Nc1nc2ncn(COC(COCc3ccccc3)COCc3ccccc3)c2c(=O)[nH]1 (tested in a mixture with another compound)
growth inhibition [1]: 57% (active) | inhibition [2]: 18% | inhibition [3]: -7% | growth inhibition [4]: 86% (active) | outcome [5]: inactive | outcome [6]: inactive | outcome [7]: inactive | outcome [8]: inactive

O=C(NCCN1CCCCC1)c1ccc(CNC(=O)c2ccc(O)c(-c3ccc(Cl)c(Cl)c3)c2)cc1
growth inhibition [1]: 68% (active) | inhibition [2]: 3% | inhibition [3]: -8% | growth inhibition [4]: 93% (active) | outcome [5]: inactive | outcome [6]: inactive | outcome [7]: inactive | outcome [8]: inactive

CC(C)CC(NC(=O)c1ccc(F)cc1)C(=O)N[C@H](/C=N/N1CCNC1=O)CC(C)C (stereo partly drawn)
growth inhibition [1]: 84% (active) | inhibition [2]: -5% | inhibition [3]: -4% | growth inhibition [4]: 89% (active) | outcome [5]: inactive | outcome [6]: inactive | outcome [7]: inactive | outcome [8]: inactive

O=C(NC1CCN(Cc2ccccc2)CC1)c1csc2nc(-c3ccc(Cl)cc3)cn12
growth inhibition [1]: 14% | inhibition [2]: 19% | inhibition [3]: -10% | growth inhibition [4]: 98% (active) | outcome [5]: inactive | outcome [6]: inactive | outcome [7]: inactive | outcome [8]: inactive

CCCC(=O)c1cnc2c(I)cccc2c1Nc1ccccc1C
growth inhibition [1]: 26% | inhibition [2]: 7% | inhibition [3]: 4% | growth inhibition [4]: 90% (active) | outcome [5]: inactive | outcome [6]: inactive | outcome [7]: inactive | outcome [8]: inactive

NC(=O)Nc1ccc2c(Nc3ccc(OCc4ccccc4)cc3)ncnc2c1
growth inhibition [1]: 20% | inhibition [2]: -1% | inhibition [3]: 3% | growth inhibition [4]: 84% (active) | outcome [5]: inactive | outcome [6]: inactive | outcome [7]: inactive | outcome [8]: inactive

CC(=O)Nc1ccc(OCCCN(Cc2ccccc2OC(F)(F)F)c2ccc(C(F)(F)F)c(C#N)c2)c(Cl)c1
growth inhibition [1]: 80% (active) | inhibition [2]: 5% | inhibition [3]: 0% | growth inhibition [4]: 91% (active) | outcome [5]: inactive | outcome [6]: inactive | outcome [7]: inactive | outcome [8]: inactive

CC(CCc1ccccc1)NCC(O)c1cccc([N+](=O)[O-])c1 (stereo not drawn)
growth inhibition [1]: 98% (active) | inhibition [2]: -2% | inhibition [3]: 1% | growth inhibition [4]: 97% (active) | outcome [5]: inactive | outcome [6]: inactive | outcome [7]: inactive | outcome [8]: inactive

CN(C)CCCNc1nccc(N(C)c2ccc(NC(=O)Nc3cc(C(F)(F)F)ccc3F)cc2)n1
growth inhibition [1]: 25% | inhibition [2]: 97% (active) | inhibition [3]: 2% | growth inhibition [4]: 93% (active) | outcome [5]: inactive | outcome [6]: inactive | outcome [7]: inactive | outcome [8]: inactive

Cc1cc(N[C@@H](Cc2ccccc2)C(=O)NCc2cccs2)nc(NCCc2ccccn2)n1
growth inhibition [1]: 49% | inhibition [2]: -4% | inhibition [3]: -2% | growth inhibition [4]: 93% (active) | outcome [5]: inactive | outcome [6]: inactive | outcome [7]: inactive | outcome [8]: inactive

Cc1nc2ccccc2n1C1C[C@H]2CC[C@@H](C1)N2CCCC1(c2ccccc2)CCN(C(=O)OCc2ccccc2)CC1 (stereo partly drawn)
growth inhibition [1]: 29% | inhibition [2]: 46% | inhibition [3]: -4% | growth inhibition [4]: 90% (active) | outcome [5]: inactive | outcome [6]: inactive | outcome [7]: inactive | outcome [8]: inactive

COc1ccc(C(=O)N2CCN(c3ccc([N+](=O)[O-])c(NC4CC4)c3)CC2)cc1Br
growth inhibition [1]: 68% (active) | inhibition [2]: 6% | inhibition [3]: 5% | growth inhibition [4]: 99% (active) | outcome [5]: inactive | outcome [6]: inactive | outcome [7]: inactive | outcome [8]: inactive

CCc1ccc(CNCC(CCNc2cc(=O)c3ccccc3[nH]2)NCc2cc(Br)cc(Br)c2)o1 (stereo not drawn)
growth inhibition [1]: 92% (active) | inhibition [2]: -11% | inhibition [3]: 1% | growth inhibition [4]: 100% (active) | outcome [5]: inactive | outcome [6]: inactive | outcome [7]: inactive | outcome [8]: inactive

CCc1nnc2sc(-c3cccc(NC(=O)c4ccc(OC)c(Cl)c4)c3)nn12
growth inhibition [1]: 55% (active) | inhibition [2]: 3% | inhibition [3]: -2% | growth inhibition [4]: 92% (active) | outcome [5]: inactive | outcome [6]: inactive | outcome [7]: inactive | outcome [8]: inactive

Cc1ccc(NC(=O)c2ccc(CN3CCCN(CC4CCCCC4)CC3)cc2)cc1F
growth inhibition [1]: 61% (active) | inhibition [2]: 51% (active) | inhibition [3]: -2% | growth inhibition [4]: 92% (active) | outcome [5]: inactive | outcome [6]: inactive | outcome [7]: inactive | outcome [8]: inactive

COc1cccc2cc(C(=O)N[C@@H](CC(C)C)C(=O)N[C@H](/C=N/NC(=O)OC(C)(C)C)Cc3ccccc3)oc12
growth inhibition [1]: 88% (active) | inhibition [2]: 11% | inhibition [3]: 0% | growth inhibition [4]: 99% (active) | outcome [5]: inactive | outcome [6]: inactive | outcome [7]: inactive | outcome [8]: inactive

CN(C)CCOc1cccc(-c2cnc(N)c(-c3nc4ccc(S(C)(=O)=O)cc4[nH]3)c2)c1
growth inhibition [1]: 82% (active) | inhibition [2]: 39% | inhibition [3]: 1% | growth inhibition [4]: 100% (active) | outcome [5]: inactive | outcome [6]: inactive | outcome [7]: inactive | outcome [8]: inactive
